# From PubChem
# Hits are enriched below; roughly 11% of the tested compounds scored in any of these assays.
# ALDH1A1 inh – qHTS Assay for Inhibitors of Aldehyde Dehydrogenase 1 (ALDH1A1) | Potency, µM (highest dose often 75.3 µM), most hits filed as inhibitors | AID 1030, 2008 | Purified ALDH1A1, NADH fluorescence, propionaldehyde substrate | 7.3% of 220,000 active
# Target sequence (P00352 whole entry, looked up): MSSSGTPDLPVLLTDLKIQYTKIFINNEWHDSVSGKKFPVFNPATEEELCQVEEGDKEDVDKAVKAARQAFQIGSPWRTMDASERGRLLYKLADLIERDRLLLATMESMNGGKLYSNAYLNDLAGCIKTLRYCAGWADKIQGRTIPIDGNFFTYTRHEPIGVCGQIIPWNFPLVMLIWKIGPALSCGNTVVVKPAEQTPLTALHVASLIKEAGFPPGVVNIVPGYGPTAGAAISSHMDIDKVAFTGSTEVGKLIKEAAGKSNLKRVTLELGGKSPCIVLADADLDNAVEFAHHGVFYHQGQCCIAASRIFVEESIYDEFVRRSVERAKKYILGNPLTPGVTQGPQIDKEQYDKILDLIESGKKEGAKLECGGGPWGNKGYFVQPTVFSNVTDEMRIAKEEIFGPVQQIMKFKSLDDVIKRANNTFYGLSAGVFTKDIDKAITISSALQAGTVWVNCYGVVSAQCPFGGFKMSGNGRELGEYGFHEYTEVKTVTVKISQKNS
# IMPase Li cell – qHTS Assay for Identifying the Cell-Membrane Permeable IMPase Inhibitors: Potentiation with Lithium | CHO-M1 cells, IP1 TR-FRET (IP-One), carbachol + lithium | Potency, µM (highest dose often 59.4 µM), most hits filed as inhibitors | 0.35% of 210,000 active | AID 1457, 2008; active means well fitted inhibition curve with a large enough effect; inconclusive means small, poorly fitted or top-dose-only effect; inactive means no such curve, though single readings can be large or run the other way;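 further: IP1 builds up when IMPase is blocked and the TR-FRET signal falls; nearly all actives have a fitted effect of over 50% in size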
#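 Steps: plate 2000 CHO-M1 cells per well and culture 16–30 h; add compound and lithium; incubate 30 min, 37C; add d2-IP1 tracer and Eu cryptate anti-IP1 antibody in lysis buffer; read after 10 min at room temperature.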
# IMPase cell inh – qHTS Assay for Identifying the Cell-Membrane Permeable IMPase Inhibitors; CHO-M1 cells, IP1 accumulation, HTRF TR-FRET ratio; inhibition (IP1 accumulation), % at 46.1 µM; 120,000 tested, under 10 active; active means well fitted curve in the direction sought with a large enough effect in the signal ratio, not every such curve was filed as active; inconclusive means small, poorly fitted or top-dose-only effect, or a change in a side signal; inactive means no such curve, though single readings can be large or run the other way; the % refers to the signal ratio;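 further: cells stimulated with carbachol in lithium chloride buffer; higher means more IMPase inhibition seen as more IP1 and lower FRET ratio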
#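 The IP-One HTRF competitive assay in carbachol-stimulated CHO-M1 cells quantifies cellular IP1. Compounds spanned up to 46 uM final, and activity is expressed as AC50 from concentration-response fits of the ratio and donor data.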
# HPGD inh – qHTS Assay for Inhibitors of HPGD (15-Hydroxyprostaglandin Dehydrogenase); purified HPGD, NADH fluorescence kinetic, PGE2 substrate; Potency, µM, most hits filed as inhibitors; 4.3% of 150,000 active
#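 20 nM HPGD preincubated 15 min at room temperature with compound in 50 mM Tris-HCl pH 8, 0.01% Tween 20. Started with 1 mM NAD+ and 30 uM prostaglandin E2; NADH fluorescence (360/450 nm) read 5 times over 30-s intervals, last minus first.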
# PNC inhibitor – High Content Assay for Compounds that inhibit the Assembly of the Perinucleolar Compartment; activity change (PNC), negative = inhibition, % at 10 µM; 3.1% of 140,000 active; AID 2417, 2010; PC3M PTB-GFP, PNC prevalence imaging, 16 h; active compounds read low;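 active means readout at or below -70, meaning at least 70% loss of cells showing the perinucleolar compartment, a nuclear body marking cancer cells; inconclusive means readout between -30 and a set limit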
#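 Read-out is percentage of cells bearing a perinucleolar compartment, from automated 20x imaging of fixed, Hoechst-stained PC3M PTB-GFP cells. Cells were seeded 4 h, then exposed 16 h to compound (23 nl of library stock) in duplicate plates.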
# Hits are given with their value; – = inactive; ? = inconclusive; · = not tested or not shown; [ ] = remark or other dose. Unless noted, the call rests on the fitted dose curve; in most records, active means well fitted inhibition curve with a large enough effect (not every such curve was filed as active); inconclusive means small, poorly fitted or top-dose-only effect, or another doubt; inactive means no such curve, though single readings can be large or run the other way.
SMILES,ALDH1A1 inh,IMPase Li cell,IMPase cell inh,HPGD inh,PNC inhibitor
COC(=O)C1=C(CN2CCN(C)CC2)NC(=O)NC1c1cc(C)ccc1C (centres undefined),–,–,–,–,?
COC(=O)C1C(=O)N2CCCSC2=C(C#N)C1c1cccs1 (centres undefined),6.3µM,–,–,–,–
COc1ccc(OCc2nnnn2-c2ccccc2)cc1,?,–,–[1.84 µM],–,-92.7
COc1cc(C2C(C(=O)OC(C)C)=C(C)N=C3SCCC(=O)N32)ccc1OCc1ccccc1 (centres undefined),·,·,–,·,·
O=C(CSc1cccc[n+]1[O-])Nc1cc([N+](=O)[O-])ccc1Cl,–,–,·,·,·
O=C(O)C=Cc1ccc(Cn2ccnc2)cc1,–,–,–,–,·
Cc1cc([N+](=O)[O-])c(C)c(Br)c1C,–[13.5 µM],–,·,–,·
CO[C@@H](C(C)C)[C@@H](C)[C@@H]1OC(=O)C[C@@H]1O,–[13.5 µM],·,·,·,·
O=S(=O)(c1ccc(S(=O)(=O)N2CCOCC2)cc1)N1CCCC1,–,–,·,·,·
Cc1noc(C)c1-c1nc(NCc2cccs2)c2ccccc2n1,–,–,·,·,·
O=C1CN(CC(=O)N2CCCCC2)c2ccccc2O1,–,–,–,–,–
CCCCNS(=O)(=O)c1ccc2nc(-c3cccnc3)cc(C(=O)NCCCOC)c2c1,–,–,·,·,·
O=[N+]([O-])c1ccccc1/C=C/C=N/n1c(-c2ccc(Cl)cc2)n[nH]c1=S,?,–,–,3.2µM,–
CCOC(=O)C(Cc1ccc(OC)c([N+](=O)[O-])c1)NC(=O)CCC(=O)Nc1ccc(C)cc1 (centres undefined),14µM,–,·,·,·
CCSC1=NC2(CCCCC2)Nc2sc3c(c21)CCCC3,7.1µM,–,–,4.5µM,?
CCc1ccc(NC(=O)CN2C(=O)C(=O)c3ccccc32)cc1,·,·,–,·,·
CCn1c(=S)[nH]c2scc(-c3cccs3)c2c1=O,14µM,?,·,·,·
Cc1ccc2cc(CN(CC3CCCO3)C(=S)NCc3ccco3)c(=O)[nH]c2c1 (centres undefined),3.5µM,–,·,·,·
Cc1ccc([N+](=O)[O-])cc1NC(=S)NC(=O)C(C)(C)C,4.47µM,–,–,7.08µM,–
COCCn1c(C)cc(C(=O)CSc2nc3ccccc3c(=O)[nH]2)c1C,–,–,–,16µM,?
CCc1ccc(C(=O)Cn2ncc(Cl)c(Cl)c2=O)cc1,14µM,–,–,–,–
O=C(CSc1nc2nc(-c3cccs3)cc(C(F)(F)F)c2c(=O)[nH]1)NCc1ccco1,?,8.9µM,?,?,–
Cc1ccccc1C(=O)Nc1cccc(NC(=O)c2ccc(C(C)(C)C)cc2)c1,·,·,–,·,·
COc1cc(S(=O)(=O)N2CCCCC2)c(OC)cc1Br,–,–,·,·,·
CCN(CC)c1ccc(NC(=O)C(Cc2ccccc2)NS(=O)(=O)c2ccc(Br)s2)c(C)c1 (centres undefined),·,·,–,·,·
SMILES,ALDH1A1 inh,IMPase Li cell,IMPase cell inh,HPGD inh,PNC inhibitor
COc1ccc(CNC(=O)C(OC(=O)c2ccco2)c2ccc(OC)cc2)cc1 (centres undefined),6.3µM,–,–,–,–
O=C(CCc1ccccc1)N1CCN(CCO)CC1,–,–,–,–,-89
COc1ccccc1S(=O)(=O)Nc1cc(S(=O)(=O)N2CCCCC2)ccc1N1CCOCC1,12.6µM,–,·,·,·
Cc1ccc(S(=O)(=O)NNC(=O)c2ccc(O)cc2)cc1,–,–,·,–,–
O=C(CCCCl)NC(=S)Nc1cc(C(F)(F)F)ccc1N1CCOCC1,–,–,·,–,–
CS(=O)(=O)Nc1cccc(-c2cncnc2Nc2ccc(F)cc2)c1,?,–,·,·,·
Cc1cc(C)cc(NC2=C(c3ccccc3)C(=O)c3ccccc32)c1,·,·,–,·,·
COc1ccc(S(=O)(=O)NCc2ccc(C(=O)N3CCc4ccccc4C3)cc2)cc1,–,–,·,2.8µM,?
O=C(N/N=C/c1ccc(N2CCOCC2)s1)c1ccccc1Br,14µM,–,·,·,·
Cc1ccc(S(=O)(=O)N/N=C(\c2ccccc2)c2cccnc2)cc1,–,–,·,·,·
CC(C)(C)Nc1nc(OCC#N)nc(N2CCCCC2)n1,17.8µM,–,·,·,·
COc1ncc2nc(C)c(=O)n(CCC#N)c2n1,–,–,·,–,·
CCOC(=O)c1cc(OC(=O)c2cccc(F)c2)n(-c2ccccc2)n1,·,·,–,·,·
C[C@H]1Cc2c(-c3ccccc3)nc3c(c2CO1)CN(C(=O)NCc1ccco1)CC3,–[13.5 µM],–,·,–,·
Cc1cccn2cc(CNS(=O)(=O)c3cccc(F)c3)nc12,–,–,–,–,?
O=C(CN1CCCCC1)Nc1ccccc1-c1ccccc1,19µM,–,–,–,–
CC(C)CSc1nc2c(c(=O)[nH]c(=O)n2C)n1CC(O)COc1cccc2ccccc12 (centres undefined),18µM,–,–,13µM,–
O=C(O)c1cc(N/N=C/c2ccc3c(c2)OCCO3)ccc1Cl,?,–,·,–,–
CCn1c(-c2ccc(F)cc2)n[nH]c1=S,–,–,–,–,–
C=CCNC(=S)Nc1sc2c(c1C(=O)OCC)CC(C(C)C)OC2 (centres undefined),11µM,–,–,–,–
CCOC(=O)CC(=O)CSc1nc(N)c(C#N)c(-c2ccc(F)cc2)c1C#N,?,·,–,·,–
CC1CCCC(NC(=O)CSc2nnc(N)s2)C1C (centres undefined),?,–,–,28µM,–
CCOC(=O)CSc1nn(C)c(=S)s1,?,–,–,?,–
O=C(Nc1cccc(F)c1)N1CC[C@@]2(CCCN(C(=O)c3csnn3)C2)C1,–,–,·,–,·
COCCNC(=O)CSCc1c(F)cccc1Cl,–,–,–,22µM,–
Cc1ccc(SCc2[nH]nc3c2C2(C(=O)Nc4ccc(F)cc42)C(C#N)=C(N)O3)cc1 (centres undefined),2.2µM,–,–,–,?
CC(C)NC(=O)/C(=C/c1cn(-c2ccccc2)nc1-c1cccc([N+](=O)[O-])c1)NC(=O)c1ccccc1,14µM,–,·,–,?
Cc1ccccc1-n1nnnc1SC(C)C(=O)NC1CCCc2ccccc21 (centres undefined),4.47µM,–,–,–,–
NCCCCCc1nnc(SCC(N)=O)o1,–,–,·,·,·
